# Compound activity (PubChem)
# Most compounds without a hit are left out; they make up all but 3.1% or so of the library.
# TRb-SRC2 inh: disrupts binding of human TR beta to SRC2; hit rate 0.065% among 280,000; TRbeta-SRC2 peptide binding, fluorescence polarization; receptor liganded with 1 µM T3; P10828; Potency, µM (highest dose often 106 µM), for inactives: top-dose activity change, negative = inhibition, actives largely listed as inhibitors;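 also: plate controls were bound peptide for no effect and peptide without receptor for full effect; nearly all actives have a fitted effect of over 50% in size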
# Target sequence (P10828 whole entry, looked up): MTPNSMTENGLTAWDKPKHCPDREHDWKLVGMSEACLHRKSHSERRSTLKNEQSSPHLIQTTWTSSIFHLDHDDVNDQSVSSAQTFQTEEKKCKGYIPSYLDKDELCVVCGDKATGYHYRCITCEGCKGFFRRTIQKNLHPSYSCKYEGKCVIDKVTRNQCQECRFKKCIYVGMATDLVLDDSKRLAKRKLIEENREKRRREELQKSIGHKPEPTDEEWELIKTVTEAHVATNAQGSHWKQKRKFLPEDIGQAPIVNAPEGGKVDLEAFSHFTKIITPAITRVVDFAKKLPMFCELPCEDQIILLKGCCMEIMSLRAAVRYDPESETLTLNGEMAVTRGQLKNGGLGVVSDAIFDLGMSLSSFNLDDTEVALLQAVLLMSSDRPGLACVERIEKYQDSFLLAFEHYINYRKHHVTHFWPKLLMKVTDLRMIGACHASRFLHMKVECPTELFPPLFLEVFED
#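 Decrease in fluorescence polarization of 20 nM Texas Red SRC2 coactivator peptide flagged inhibition of its binding to 0.6 uM TRb LBD; 1 uM T3 included, incubation 5 hr, ex 555/em 632 nm.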
# Tau FP inhib: inhibitors of human tau fibril formation. P10636. K18 P301L tau heparin fibrillization, Alexa594 FP, 6 h. Potency, µM (titrated, usually from 57.7 µM), for inactives: at the highest dose activity, negative = inhibition, usual class: inhibitors. hit rate 0.39% among 280,000. AID 1468; also: nearly all actives have a fitted effect of over 55% in size
#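 Quantitative HTS format: compounds meet 15 uM recombinant K18 P301L tau and Alexa 594-tau tracer in 100 mM sodium acetate pH 7; 20 uM heparin triggers fibrillization at 37 C over 6 hr; FP gives the signal.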
# Tau ThT inhib: inhibitors of human tau fibril formation, thioflavin T binding; P10636; recombinant tau K18 P301L, heparin-induced fibrillization, ThT fluorescence; Potency, µM (series often up to 57.4 µM), for the others: at the highest dose activity, negative = inhibition, most hits filed as inhibitors; hit rate 2.1% among 270,000; also: nearly all actives have a fitted effect of over 55% in size
#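 ThT emission at 510 nm, taken 1 hr after adding 30 uM dye, quantifies aggregates formed when 20 uM heparin acts on human tau K18 P301L for 6 hr at 37 C.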
# RGS12 GoLoco inh: RGS12 GoLoco-Gai1 interaction inhibition | P63096 | Gai1:RGS12 GoLoco peptide FP, rhodamine, 10 min | Potency, µM (titrated, usually from 61.6 µM), without a hit: at the top dose activity, negative = inhibition, actives largely listed as inhibitors | hit rate 0.44% among 230,000 | AID 880; active = well fitted inhibition curve with a large enough effect, not every such curve was filed as active; inactive = no such curve, though single readings can be large or run the other way; also: nearly all actives have a fitted effect of over 30% in size
# Tau fluor counter: counter-screen for tau fibril formation inhibitors; tau K18 P301L (four-repeat tau fragment) Alexa594 fluorescence, heparin fibrillization; Potency, µM (doses to about 57.7 µM), for inactives: at the top dose activity change, negative = decrease; hit rate 0.93% among 280,000; also: nearly all actives have a fitted effect of over 55% in size
#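 Human K18 P301L tau (15 uM unlabeled plus 0.24 uM Alexa 594-labeled, final) in 100 mM sodium acetate pH 7 was mixed with compound and 20 uM heparin and incubated 6 hr at 37 C.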
# TexasRed fluor: counter-screen for TRb-SRC2 inhibitors: fluorescence interference; Potency, µM (titrated, usually from 106 µM), for inactives: top-dose fluorescence change, negative = quenching; AID 1479; TRb/SRC2 Texas Red total fluorescence interference; hit rate 0.29% among 280,000; active = well fitted curve in either direction with a large enough effect; inconclusive = small, poorly fitted or top-dose-only effect
#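 Human TRβ ligand-binding domain (0.6 uM) and Texas Red SRC2 peptide (20 nM) in Tris buffer with 1 uM T3 and 5% DMSO were incubated with pinned compound for 5 hr at ambient temperature. Total fluorescence was computed as S + 2P (555/632 nm).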
# Numbers without * were called inactive; u = inconclusive; x = no result shown; ! = a repeat was not active; [ ] = another dose, or the depositor's remark. Unless noted, calls follow the shape of the dose curve; as a rule, active = well fitted curve in the direction sought with a large enough effect; inconclusive = small, poorly fitted or top-dose-only effect, or another doubt; inactive = no such curve, though single readings can be large; an effect the other way counts as inactive or inconclusive. Unless noted, % is scaled to controls: 0 for no effect and ±100 for the full control effect; potency is read from the fitted curve at half-maximal effect.
SMILES,TRb-SRC2 inh,Tau FP inhib,Tau ThT inhib,RGS12 GoLoco inh,Tau fluor counter,TexasRed fluor
CC(=O)Nc1ccc(C(=O)OCC(=O)Nc2ccccc2Sc2ccccc2)cc1,-5%,u,u,-7%,u,-1%
COc1cc(/C=C(\C#N)c2nc3ccccc3[nH]2)cc(Br)c1OCc1ccccc1,-23%,u,u,11%,13µM*[quencher],-6%
Cc1ccc(-c2nnc(CSc3nncn3N)o2)cc1,-5%,1%,-10%,-4%,2%,1%
CCCCC(=O)NC1(C(F)(F)F)C(=O)Nc2c1c(=O)[nH]c(=O)n2Cc1ccco1 (stereo not drawn),-4%,-5%,-10%,6%,1%,2%
O=C(Nc1ccc(Cl)c(Cl)c1)C1=Cc2ccccc2OC1,-15%,16µM*,u,-7%,u,-2%
CCn1c(Cl)c(C=O)s/c1=N\S(=O)(=O)c1ccccc1,-2%,7.1µM*,8.9µM*,180%,-27%,1%
O=C1/C(=C/c2ccncc2)CCc2ccccc21,3%,6%,x,0%,3%,0%
COC(=O)CCN(C(=O)c1ccc([N+](=O)[O-])cc1)c1ccccn1,-11%,-6%,x,8%,-13%,-2%
CCN(CC)c1ccc(-n2cc3c(=O)n(C)c(=O)n(C)c3c2)cc1,-3%,6%,5µM*,-11%,u,-9%
CN1/C(=C/C2CC(=O)NC2=O)C(C)(C)c2ccccc21 (stereo not drawn),7%,u,28µM*,52%,-19%,-3%
COc1ccccc1-c1cnnc(N/N=C/c2ccc(-c3cccc(Br)c3)o2)n1,6%,0%,3.5µM*,0%,u,-2%
COc1ccc(S(=O)(=O)Nc2cc(Sc3ncn[nH]3)c(O)c3ccccc23)cc1,u,16µM*,7.1µM*,-35%,u,-20%
CCOc1ccc(NC(=O)Nc2ccc3nsnc3c2)cc1,-2%,16%,14µM*,3%,13µM*[quencher],-5%
C=CCOc1ccc(/C=C/C(C)=N\O)cc1,5%,-6%,-15%,x,-14%,0%
O=c1oc2c(O)c(O)cc3c(=O)oc4c(O)c(O)cc1c4c23,-2%,u,14µM*,28µM*!,u,u
Cc1cc(C)cc(NC(=O)[C@H]2O[C@@H]3OC(C)(C)O[C@@H]3[C@H]3OC(C)(C)O[C@H]32)c1,2%,u,2%,x,-13%,-1%
CC(CCc1ccccc1)NC(=O)C(=O)N1CCOCC1 (stereo not drawn),8%,-5%,-6%,7%,-8%,-1%
Cc1nc(NC(=O)c2ccccc2)sc1-c1csc(Nc2ccc(Cl)cc2Cl)n1,-8%,7%,u,8%,u,-2%
Oc1cccc(Nc2nc(-c3ccccc3)nc3ccccc23)c1,10%,14µM*,-10%,x,7.1µM*[quencher],-1%
COc1ccc(OC)c(Nc2nc(-c3sc(NC(=O)c4ccccc4)nc3C)cs2)c1,-18%,3%,u,8%,u,-1%
CCc1ccc(OCC(=O)NCC(c2ccc(Cl)cc2)N2CCOCC2)cc1 (stereo not drawn),-21%,2%,-9%,x,-2%,10µM*[quencher]
Cc1ccccc1Nc1nc(-c2sc(NC(=O)c3cccc(Cl)c3)nc2C)cs1,-4%,4%,u,19%,u,u
NS(=O)(=O)c1ccc(NC(=O)CCn2c(=O)oc3ccccc32)cc1,7%,-6%,1%,x,-6%,-8%
Cc1ccc(NC(=O)Nc2ccccc2)cc1[N+](=O)[O-],-1%,u,u,5%,u,-3%
CCC(=O)N1CCc2cc(S(=O)(=O)NCCC(=O)NCc3ccc(OC)cc3)ccc21,-6%,-9%,-5%,x,-12%,-1%
CC1(C)CC(=O)C(C=Nc2ccc(O)c(N=CC3=C(O)CC(C)(C)CC3=O)c2)=C(O)C1,1%,u,4µM*,15%,u,0%
